According to PubChem BioAssay (EPA / NIEHS):
Where “and” joins values, the source holds several entries; their conditions need not be identical. Equal entries are not always repeated. Records with an inconclusive call do not appear. More than one record can exist for a structure, and the calls need not agree. Calls of active or inactive are those of the source. The calls were made as follows, unless noted: active = hit-call score of the fitted dose curve at least 0.9, where 1 is the maximum; inconclusive = response in the unintended direction; inactive = score below 0.9.

Tests used:
[1] = BSK_3C_VCAM1: BioMAP Diversity Plus: 3C Assay for Vascular cell adhesion molecule 1 (VCAM1) Biomarker Activity (AID 2282999; active = hit-call score of the fitted dose curve at least 0.9, where 1 is the maximum; inactive = score below 0.9); conditions: BioMAP 3C HUVEC, VCAM1 ELISA, cytokine-stimulated; actives raise or lower the signal
Outline: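 Vascular primary endothelium (human umbilical vein) was exposed to chemicals and assayed 24 h later. VCAM-1 levels came from ELISA, with DMSO serving as baseline for bidirectional fitting.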

[2] = BSK_4H_Eotaxin3: BioMAP Diversity Plus: 4H Assay for Eotaxin 3 Biomarker Activity (AID 2283000; active = hit-call score of the fitted dose curve at least 0.9, where 1 is the maximum; inactive = score below 0.9;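 also: CCL26 protein level quantified by ELISA in parallel with SRB cytotoxicity check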); conditions: primary human endothelial cells (HUVEC); actives raise or lower the signal
Outline: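 Human umbilical vein endothelial cells (BSK_4H system) dosed with test chemical; Eotaxin-3 (CCL26) measured by ELISA 24 h after dosing. Bidirectional curve fitting relative to DMSO negative control as baseline.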

[3] = target: human Peroxisome Proliferator-activated Receptor alpha (PPARa), PPARA (gene 5465) (UniProt Q07869); assay: ATG_PPARa_TRANS: Attagene TRANS-FACTORIAL HepG2 Assay for human Peroxisome Proliferator-activated Receptor alpha (PPARa) (AID 2283001)
Outline: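 Exposure: 24 h, transiently transfected HepG2 cells. Endpoint: GAL4-UAS reporter mRNA, RT-PCR with capillary electrophoresis fluorescence. Baseline: DMSO; increases fitted.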

[4] = BSK_3C_Proliferation: Cell Proliferation Assessment in the BioMAP Diversity Plus: 3C Assay (AID 2283006; active = hit-call score of the fitted dose curve at least 0.9, where 1 is the maximum; inactive = score below 0.9;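 as to AC50: potency may reflect either rise or fall in cell number versus DMSO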); conditions: primary human endothelial cells (HUVEC)
Outline: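 Measured here: sulforhodamine B (0.1%) staining of TCA-fixed sub-confluent umbilical vein endothelial cultures 48 h post-dosing, absorbance 560 nm. DMSO served as negative control and baseline; both signal gain and loss were modelled.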

[5] = target: Peroxisome proliferator-activated receptor gamma (Homo sapiens) (UniProt P37231); assay: ATG_PPARg_TRANS: Attagene TRANS-FACTORIAL HepG2 Assay for human Peroxisome Proliferator-activated Receptor-gamma (PPARg) (AID 2283007)
Outline: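 Endpoint reflects upward reporter mRNA change versus DMSO controls. Setup: transiently transfected HepG2, GAL4-UAS reporters driven by chimeric NR-Gal4, 24 h incubation, RT-PCR with capillary electrophoresis read-out.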

[6] = target: Nuclear receptor subfamily 1 group I member 2 (Homo sapiens) (UniProt O75469); assay: ATG_PXR_TRANS: Attagene TRANS-FACTORIAL HepG2 Assay for human Pregnane X Receptor (PXR) (AID 2283008)
Outline: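 Multiplexed TRANS reporter panel in HepG2; this component tracks PXR-Gal4-driven reporter mRNA after 24 h dosing, measured by RT-PCR with capillary electrophoresis fluorescence, fitted against DMSO.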

[7] = read-out: Intercellular Adhesion Molecule 1 (ICAM1), ICAM1 (gene 3383); assay: BSK_3C_ICAM1: BioMAP Diversity Plus: 3C Assay for Intercellular Adhesion Molecule 1 (ICAM1) Biomarker Activity (AID 2283003; active = hit-call score of the fitted dose curve at least 0.9, where 1 is the maximum; inactive = score below 0.9); conditions: primary human endothelial cells (HUVEC); actives raise or lower the signal
Outline: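 Using DMSO as baseline, bidirectional curve fitting was applied to ICAM-1 ELISA signals from HUVEC in the 3C system, measured 24 h after compound addition.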

[8] = target: human Retinoic Acid Receptor beta (RARb), RARB (gene 5915) (UniProt P10826); assay: ATG_RARb_TRANS: Attagene TRANS-FACTORIAL HepG2 Assay for human Retinoic Acid Receptor beta (AID 2283004)
Outline: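 Induction of reporter mRNA from a chimeric RARb-Gal4 construct was measured by RT-PCR, FAM labelling, HpaI digestion and capillary electrophoresis. Measurements followed 24 h compound treatment of transiently transfected human HepG2 liver cells, with DMSO as baseline.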

[9] = target: Retinoic acid receptor alpha (Homo sapiens) (UniProt P10276); assay: ATG_RARa_TRANS: Attagene TRANS-FACTORIAL HepG2 Assay for human Retinoic Acid Receptor alpha (RARa) (AID 2283005);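 as to AC50: potency for increased reporter signal meaning RARa activation over DMSO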
Outline: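 HepG2 cells transiently transfected with multiple reporter units expressing chimeric RARα-GAL4 fusion, with GAL4-UAS-driven reporters. After 24 h compound exposure, reporter mRNA induction quantified by RT-PCR and capillary electrophoresis with fluorescent labeling; gain-of-signal fitted relative to DMSO control.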

Measured: AC50

Chain of Peroxisome proliferator-activated receptor gamma (Homo sapiens) (P37231 whole entry, looked up, the tested form may be a part): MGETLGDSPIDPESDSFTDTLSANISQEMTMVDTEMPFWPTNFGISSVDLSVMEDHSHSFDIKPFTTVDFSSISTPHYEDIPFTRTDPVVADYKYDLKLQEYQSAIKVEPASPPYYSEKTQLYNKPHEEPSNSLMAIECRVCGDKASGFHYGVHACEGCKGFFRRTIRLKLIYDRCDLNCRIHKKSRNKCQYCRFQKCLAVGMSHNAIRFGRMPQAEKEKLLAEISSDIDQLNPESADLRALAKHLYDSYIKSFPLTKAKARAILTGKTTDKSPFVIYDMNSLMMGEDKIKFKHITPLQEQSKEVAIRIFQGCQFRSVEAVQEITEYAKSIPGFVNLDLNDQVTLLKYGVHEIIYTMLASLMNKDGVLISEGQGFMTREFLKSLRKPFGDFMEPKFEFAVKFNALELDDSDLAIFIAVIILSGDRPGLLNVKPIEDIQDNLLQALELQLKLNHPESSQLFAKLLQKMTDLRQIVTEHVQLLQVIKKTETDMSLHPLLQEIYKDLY
Chain of Nuclear receptor subfamily 1 group I member 2 (Homo sapiens) (O75469 whole entry, looked up, the tested form may be a part): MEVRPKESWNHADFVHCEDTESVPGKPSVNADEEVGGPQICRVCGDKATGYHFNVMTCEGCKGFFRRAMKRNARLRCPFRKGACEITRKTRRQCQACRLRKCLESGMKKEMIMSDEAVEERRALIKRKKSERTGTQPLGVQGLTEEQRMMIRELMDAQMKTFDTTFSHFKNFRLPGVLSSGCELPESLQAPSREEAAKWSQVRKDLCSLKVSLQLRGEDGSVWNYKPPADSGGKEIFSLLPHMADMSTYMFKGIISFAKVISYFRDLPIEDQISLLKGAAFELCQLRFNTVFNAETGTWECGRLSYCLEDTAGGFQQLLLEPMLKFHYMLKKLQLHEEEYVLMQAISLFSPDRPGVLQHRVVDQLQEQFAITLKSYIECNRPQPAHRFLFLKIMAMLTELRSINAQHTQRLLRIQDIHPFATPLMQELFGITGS
Chain of human Retinoic Acid Receptor beta (RARb), RARB (gene 5915) (P10826 whole entry, looked up, the tested form may be a part): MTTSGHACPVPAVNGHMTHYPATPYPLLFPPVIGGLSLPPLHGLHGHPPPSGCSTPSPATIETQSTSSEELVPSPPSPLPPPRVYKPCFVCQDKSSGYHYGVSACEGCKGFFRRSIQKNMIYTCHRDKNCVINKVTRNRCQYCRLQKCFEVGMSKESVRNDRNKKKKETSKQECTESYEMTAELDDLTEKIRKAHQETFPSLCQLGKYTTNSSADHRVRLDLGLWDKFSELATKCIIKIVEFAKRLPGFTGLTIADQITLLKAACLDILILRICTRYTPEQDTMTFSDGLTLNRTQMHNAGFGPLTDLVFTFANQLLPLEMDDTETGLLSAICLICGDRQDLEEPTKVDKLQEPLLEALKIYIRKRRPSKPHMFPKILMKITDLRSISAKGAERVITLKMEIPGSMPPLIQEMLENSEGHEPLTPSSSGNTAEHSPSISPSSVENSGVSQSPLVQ
Chain of Retinoic acid receptor alpha (Homo sapiens) (P10276 whole entry, looked up, the tested form may be a part): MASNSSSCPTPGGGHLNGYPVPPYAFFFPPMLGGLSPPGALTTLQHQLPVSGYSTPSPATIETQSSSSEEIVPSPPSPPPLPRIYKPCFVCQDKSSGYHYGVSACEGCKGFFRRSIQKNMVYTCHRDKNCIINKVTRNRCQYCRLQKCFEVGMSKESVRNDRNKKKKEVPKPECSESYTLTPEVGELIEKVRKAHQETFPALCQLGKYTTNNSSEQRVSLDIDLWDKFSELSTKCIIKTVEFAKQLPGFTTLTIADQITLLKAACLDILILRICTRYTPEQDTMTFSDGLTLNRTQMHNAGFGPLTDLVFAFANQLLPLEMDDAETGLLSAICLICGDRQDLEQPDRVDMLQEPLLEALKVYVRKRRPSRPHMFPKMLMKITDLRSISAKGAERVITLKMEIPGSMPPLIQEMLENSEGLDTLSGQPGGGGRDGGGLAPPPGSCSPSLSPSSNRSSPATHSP
Chain of human Peroxisome Proliferator-activated Receptor alpha (PPARa), PPARA (gene 5465) (Q07869 whole entry, looked up, the tested form may be a part): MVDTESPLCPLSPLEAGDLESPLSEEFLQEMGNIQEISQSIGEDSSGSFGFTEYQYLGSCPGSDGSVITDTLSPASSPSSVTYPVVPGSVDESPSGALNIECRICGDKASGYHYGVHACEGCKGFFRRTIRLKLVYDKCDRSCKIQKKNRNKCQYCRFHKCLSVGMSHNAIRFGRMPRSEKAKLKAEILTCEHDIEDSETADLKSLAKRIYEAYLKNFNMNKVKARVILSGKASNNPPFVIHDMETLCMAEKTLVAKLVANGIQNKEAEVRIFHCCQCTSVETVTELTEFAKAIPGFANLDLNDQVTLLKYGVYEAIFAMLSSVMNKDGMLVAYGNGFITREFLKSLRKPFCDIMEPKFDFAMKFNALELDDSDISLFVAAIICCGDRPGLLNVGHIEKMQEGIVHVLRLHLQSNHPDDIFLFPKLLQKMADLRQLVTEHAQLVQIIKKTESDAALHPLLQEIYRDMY

CC(C)=CC1C(C(=O)OCN2C(=O)C3=C(CCCC3)C2=O)C1(C)C (stereo not drawn)
active: [1] 14.4 µM | [4] 15.6 µM | [5] 50 µM | [6] 40.2 µM
inactive: [2] | [3]

O=[N+]([O-])c1cc(C(F)(F)F)c(Cl)c([N+](=O)[O-])c1Nc1ncc(C(F)(F)F)cc1Cl
inactive: [3] | [8] | [9] | [5] | [6]
active: [1] 1.46 µM and 2.82 µM | [7] 3.09 µM and 3.8 µM | [4] 589 nM and 1.47 µM | [5] 0.651 µM | [6] 2.86 µM

CCOC(=O)COc1cc(-c2nn(C)c(OC(F)F)c2Cl)c(F)cc1Cl
active: [4] 15.5 µM | [6] 29.6 µM
not listed: [2]
inactive: all other assays above

CN1COCN(Cc2cnc(Cl)s2)C1=N[N+](=O)[O-]
inactive: [1] | [3] | [8] | [4] | [5]

CCOP(=S)(Oc1cnc(C(C)(C)C)nc1)OC(C)C (stereo not drawn)
inactive: [9] | [5] | [6]
active: [1] 36.8 µM | [4] 33.3 µM

COP(=O)(OC)OC(Br)C(Cl)(Cl)Br (stereo not drawn)
active: [1] 29.7 µM | [7] 36.4 µM | [4] 16 µM
inactive: [9] | [5]

CCCOc1nn(C(=O)NS(=O)(=O)c2ccccc2C(=O)OC)c(=O)n1C
active: [1] 1.09 µM
inactive: [4] | [5] | [6]

CC(C1CC1)C(O)(Cn1cncn1)c1ccc(Cl)cc1 (stereo not drawn)
not listed: [2] | [7]
inactive: all other assays above

CCOP(=S)(OCC)SCCSCC
not listed: [2]
inactive: all other assays above

CCC(=O)Nc1ccc(Cl)c(Cl)c1
not listed: [2] | [7]
inactive: all other assays above

CCc1cccc(C)c1N(C(=O)CCl)C(C)COC (stereo not drawn)
active: [5] 13.5 µM
inactive: [1] | [8] | [4] | [6]

CC1(C(=O)Nc2ccc(O)c(Cl)c2Cl)CCCCC1
active: [5] 50 µM | [6] 9.83 µM
inactive: [1] | [7] | [4]

CNC(=O)ON=C(SC)C(=O)N(C)C
inactive: [1] | [3] | [7] | [4] | [5]

Nc1c(Cl)cc([N+](=O)[O-])cc1Cl
not listed: [2] | [3] | [7]
inactive: all other assays above

Cc1cc(C2CC2)nc(Nc2ccccc2)n1
inactive: [1] | [3] | [9] | [6]
active: [4] 15.8 µM | [5] 50 µM

S=C1NCCN1
inactive: [1] | [8] | [4] | [5] | [6]

COc1ccc(C(=CC(=O)N2CCOCC2)c2ccc(Cl)cc2)cc1OC
inactive: [1] | [3] | [4] | [5] | [6]

CON=C(C(=O)OC)c1ccccc1CON=C(C)c1cccc(C(F)(F)F)c1
active: [4] 1.58 µM | [5] 50 µM
not listed: [2] | [7]
inactive: all other assays above

CNC(=O)ON=C(C)SC
not listed: [2] | [8] | [9]
inactive: all other assays above

CCC(CC)Nc1c([N+](=O)[O-])cc(C)c(C)c1[N+](=O)[O-]
active: [1] 17.1 µM | [4] 29.2 µM | [5] 73.2 µM | [6] 27.6 µM

O=c1ccc(=O)[nH][nH]1
not listed: [2] | [8] | [9]
inactive: all other assays above

O=C(O)c1cc(Oc2ccc(C(F)(F)F)cc2Cl)ccc1[N+](=O)[O-]
active: [9] 2.9 µM | [5] 37.1 µM
not listed: [2] | [7]
inactive: all other assays above

CCOP(=S)(OCC)Oc1cc(C)nc(C(C)C)n1
inactive: [1] | [7] | [4] | [6]
active: [5] 50 µM

CC[C@H](C)[C@H]1O[C@]2(C=C[C@@H]1C)C[C@@H]1C[C@@H](C/C=C(\C)[C@@H](O[C@H]3C[C@H](OC)[C@@H](O[C@H]4C[C@H](OC)[C@@H](NC)[C@H](C)O4)[C@H](C)O3)[C@@H](C)/C=C/C=C3\CO[C@@H]4[C@H](O)C(C)=C[C@@H](C(=O)O1)[C@]34O)O2
active: [1] 6.56 µM | [4] 1.68 µM
inactive: [3] | [5]

CSc1nc(NC(C)C)nc(NC(C)C)n1
active: [5] 47.6 µM | [6] 18.4 µM
not listed: [2] | [7]
inactive: all other assays above

C#CC(C)(C)NC(=O)c1cc(Cl)cc(Cl)c1
inactive: [1] | [7] | [9] | [4]
active: [6] 30.9 µM

C[N+]1(C)CCCCC1
not listed: [2] | [3] | [7]
inactive: all other assays above

CN(C)[C@@H]1C(=O)C(C(N)=O)=C(O)[C@@]2(O)C(=O)C3=C(O)c4c(O)cccc4[C@@](C)(O)[C@H]3[C@H](O)[C@@H]12
active: [4] 20 µM
inactive: [1] | [3] | [4] | [5] | [6]

N#CSCSC#N
active: [1] 8.79 µM | [7] 8.09 µM | [4] 2.07 µM
not listed: [2]
inactive: all other assays above

Cc1nn(-c2cc(NS(C)(=O)=O)c(Cl)cc2Cl)c(=O)n1C(F)F
active: [5] 28 µM | [6] 28.9 µM
inactive: [1] | [3] | [4]

CCc1cccc(CC)c1N(COC)C(=O)CCl
inactive: [6]
active: [1] 31.4 µM | [4] 28.5 µM | [5] 1.79 µM

CC1=NNC(=O)N(/N=C/c2cccnc2)C1
not listed: [2] | [7] | [8]
inactive: all other assays above

CCCCN(CC)c1c([N+](=O)[O-])cc(C(F)(F)F)cc1[N+](=O)[O-]
active: [4] 31.6 µM | [6] 14.4 µM
not listed: [2] | [7]
inactive: all other assays above

CCC(=NOC/C=C/Cl)C1=C(O)CC(C2CCOCC2)CC1=O (stereo not drawn)
inactive: [1] | [4] | [5] | [6]

Cc1ccn2nc(S(=O)(=O)Nc3c(F)cccc3F)nc2n1
not listed: [2] | [8] | [9]
inactive: all other assays above

CCCOCC(=Nc1ccc(Cl)cc1C(F)(F)F)n1ccnc1
inactive: [3] | [8] | [6]
active: [1] 33.6 µM | [7] 29.7 µM | [9] 1.1 µM | [4] 33.4 µM | [5] 1.36 µM

CCOP(=S)(OCC)Oc1ccc2c(C)c(Cl)c(=O)oc2c1
active: [9] 2.3 µM | [4] 9.56 µM | [6] 3.94 µM
not listed: [2]
inactive: all other assays above

CC(C)N(C(=O)SCC(Cl)=C(Cl)Cl)C(C)C
active: [1] 35.5 µM | [7] 30.9 µM | [4] 34.7 µM
inactive: [3] | [8] | [9] | [6]
